Assay outcomes deposited in PubChem by National Center for Advancing Translational Sciences (NCATS).
Only some compounds are listed: those with a hit (about 12% of all), similar ones and a draw of the others.
TDP1 block – TDP1 (human) enzyme inhibition | Q9NUW8 | recombinant TDP1, AlphaScreen DNA substrate cleavage | Potency, µM (series often up to 130 µM), for inactives: at the highest dose activity change, negative = inhibition, hits mostly inhibitors | 350,000 compounds, 0.28% hits | AID 485290; further: on the % scale 0 is the no-effect control and ±100 the full control effect; nearly all actives have a fitted effect of over 40% in size
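Here, a 5' biotin and 3' phosphotyrosine-FITC DNA oligonucleotide reports Tdp1 activity: intact substrate bridges AlphaScreen beads, while cleavage leaves a 3' phosphate and drops signal. All incubations at room temperature.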
G9a inh – inhibitors of human histone lysine methyltransferase G9a; Q96KQ7; 350,000 compounds, 8.8% hits; G9a H3K9 monomethylation, AlphaScreen, 2 h; AID 504332; Potency, µM (highest dose often 102 µM), for the others: at the top dose activity, negative = inhibition, actives largely listed as inhibitors; further: on the % scale 0 is the no-effect control and ±100 the full control effect; nearly all actives have a fitted effect of over 75% in size
Target sequence (Q96KQ7 913-1193 limits assumed): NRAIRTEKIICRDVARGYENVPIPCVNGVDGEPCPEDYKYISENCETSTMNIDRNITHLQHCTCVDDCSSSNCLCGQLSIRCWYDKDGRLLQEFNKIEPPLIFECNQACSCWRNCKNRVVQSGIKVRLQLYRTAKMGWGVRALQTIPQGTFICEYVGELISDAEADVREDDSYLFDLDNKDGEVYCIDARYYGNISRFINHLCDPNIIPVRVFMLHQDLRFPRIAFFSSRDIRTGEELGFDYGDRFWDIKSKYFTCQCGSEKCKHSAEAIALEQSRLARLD
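Compounds were preincubated with 20 nM G9a for 15 min, after which biotinylated H3K9 peptide (500 nM) and SAM (20 uM) started a 2 h room-temperature reaction. Monomethylated product was quantified by antibody-based AlphaScreen chemiluminescence.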
HP1b binding inh – blocks HP1-beta chromodomain binding to methylated histone tails; P83916; AlphaScreen HP1-beta / biotin-H3K9me3 peptide binding; Potency, µM (doses to about 114 µM), without a hit: at the highest dose activity change, negative = inhibition, hits mostly inhibitors; 390,000 compounds, 0.56% hits; AID 540317; further: nearly all actives have a fitted effect of over 70% in size
Target sequence (P83916 whole entry, looked up): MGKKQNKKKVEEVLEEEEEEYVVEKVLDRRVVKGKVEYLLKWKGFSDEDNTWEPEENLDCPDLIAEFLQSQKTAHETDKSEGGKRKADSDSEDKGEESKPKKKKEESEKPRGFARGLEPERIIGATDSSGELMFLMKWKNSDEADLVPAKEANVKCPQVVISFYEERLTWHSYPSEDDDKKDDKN
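AlphaScreen: HP1-beta (50 nM) preformed 30 min with biotin-H3(1-18)K9me3 peptide (50 nM) in PBS pH 7.4, 0.01% Tween-20. Compound added for 30 min at RT, then streptavidin donor/nickel chelate acceptor beads (10 ug/mL) for 30 min.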
Sfp PPTase inh – inhibitors of Bacillus subtilis Sfp phosphopantetheinyl transferase. 310,000 compounds, 3.5% hits. Potency, µM, for inactives: largest response in the series, negative = inhibition, most hits filed as inhibitors. AID 1490. Biochemical Sfp PPTase activity, qHTS;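 further: the enzyme is Sfp with the accession as filed and its product quenches rhodamine fluorescence; 0% = enzyme reaction without inhibitor and -100% = no enzyme wells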
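Buffer: 50 mM Hepes-Na pH 7.6, 10 mM MgCl2, 0.01% Nonidet P-40, 0.01% BSA. Enzyme 15 nM, pre-exposed to compound 15 min; substrates then added and fluorescence change tracked over 30 min.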
JMJD2A Tudor – JMJD2A Tudor domain (human) inhibition; 390,000 compounds, 4.4% hits; AID 504339; O75164; Potency, µM (series often up to 114 µM), for inactives: at the top dose activity change, negative = inhibition, hits mostly inhibitors; AlphaScreen JMJD2A-Tudor / H3K4me3 peptide binding; further: on the % scale 0 is the no-effect control and ±100 the full control effect; nearly all actives have a fitted effect of over 50% in size
BAZ2B block – blocks human BAZ2B; Potency, µM (highest dose often 114 µM), for the others: at the top dose activity change, negative = inhibition, usual class: inhibitors; AlphaScreen BAZ2B-H3K14Ac peptide displacement; 360,000 compounds, 4.4% hits; further: on the % scale 0 is the no-effect control and ±100 the full control effect; nearly all actives have a fitted effect of over 60% in size
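Protein-peptide AlphaScreen: BAZ2B 50 nM, b-H3K14Ac 50 nM, 1x PBS pH 7.4 + 0.01% Tween-20. Preincubation 30 min RT; cpd 30 min RT (top 110 uM); beads 20 min RT, light-protected.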
* marks the source's active call; other numbers are inactive results; ? = inconclusive; . = not tested or not shown; [ ] = another dose, or the depositor's remark. The call rests on the fitted dose curve; in most records, active means well fitted curve in the direction sought with a large enough effect; inconclusive means small, poorly fitted or top-dose-only effect, or another doubt; inactive means no such curve, though single readings can be large; an effect the other way counts as inactive or inconclusive. Potency means the concentration at half of the fitted maximal effect.

SMILES	TDP1 block	G9a inh	HP1b binding inh	Sfp PPTase inh	JMJD2A Tudor	BAZ2B block
O=C(Nc1nc2ccc(F)cc2s1)c1nc(S(=O)(=O)Cc2ccccc2F)ncc1Cl	0%	33%[59 µM]	94%	.	-26%	-11%
CCOC(=O)C1(C)Oc2ccccc2C(C(=O)OC)=C1C(=O)OC (centres undefined)	-1%[56.1 µM]	28µM*	63%	-17%	3%	.
Cc1ccc(S(=O)(=O)N(C)c2ccc(OCC(=O)N3CCCCC3)cc2)cc1	2%	6%	8%	11%	-7%	0%
CCOC(=O)c1ccc(Oc2ccc(C(F)(F)F)cn2)cc1	1%	119%	167%	-1%	72%	93%
CCCSc1nnc(Cc2cc(=O)[nH]c(=O)[nH]2)n1-c1cc(C)ccc1C	-1%	?	41%	3%	14µM*	-5%
Cc1nc2cnc(N3CCOCC3)nc2n(CCc2ccccc2)c1=O	.	5%[0.501 µM]	.	20%	.	.
CC1(C)O[C@@H]2[C@H](O1)[C@@H](CO)O[C@H]2n1cnc2c(=O)[nH]cnc21	1%	6%[0.501 µM]	24%	.	-7%	5%
CCOC(=O)C1CCCN(C2CC(=O)N(c3ccccc3)C2=O)C1 (centres undefined)	-1%	.	46%	1%	2%	2%
COc1ccc(CN2CCCC(C(=O)N3CCCCC3)C2)c(OC)c1 (centres undefined)	2%	.	-13%	-18%	?	-27%
O=C(COc1ccc(Cl)cc1Cl)Nc1ccc(C(=O)Nc2ccccc2C(=O)O)cc1	50µM*	.	?	2%	50µM*	50µM*
Cc1cccc(NC(=O)CNC(=O)c2cccc(S(=O)(=O)NCc3cccs3)c2)c1C	-14%[56.1 µM]	-9%[2.33 µM]	43%	.	-5%	-3%
COc1ccc(C(C(=O)Nc2ccc(C(C)C)cc2)N(Cc2ccco2)C(=O)CC2NC(=O)NC2=O)cc1 (centres undefined)	8%	8.9µM*	-2%	-17%	-33%	40µM*
CCc1cccc2c(C(=O)COC(=O)c3ccc([N+](=O)[O-])s3)c[nH]c12	8%	?	2%	2%	?	?
Cc1ccc(C(C(=O)NC(C)(C)C)N(Cc2ccco2)C(=O)Cn2nnc(-c3cccs3)n2)cc1 (centres undefined)	2%	5%[59 µM]	37%	5%	-12%[57.1 µM]	9%
O=C(Nc1ccc(N2CCCC2)c(S(=O)(=O)Nc2cccc(C(F)(F)F)c2)c1)c1cccs1	1%	-18%[59 µM]	7%	7%	-25%	-37%
O=C(Nc1ccc(N2CCOCC2)cc1)c1cc(F)c(F)cc1Cl	3%	-4%[59 µM]	17%	17%	-20%	0%
CC1CN(Cc2ccc(C#N)cc2Cl)CC(C)O1 (centres undefined)	5%	35µM*	33%	12%	?	-6%
COc1ccccc1CN1CCNC(=O)C1CC(=O)NC1CCCCCC1 (centres undefined)	6%[56.1 µM]	16µM*	34%	10%	-16%	-26%
COc1ccccc1NC(=O)CN1C(=O)CCSc2ccccc21	2%	9%[59 µM]	25%	.	-2%	4%
O=C(COC(=O)c1c[nH]c2ccccc12)Nc1ccccc1	0%	.	5%	.	-12%	.
COc1ccc2[nH]cc(CC(N)C(=O)O)c2c1 (centres undefined)	15%	?	.	?	.	.
O=C(NC(=S)Nc1nc(-c2ccccc2)cs1)c1cccnc1	2%	2.5µM*	-6%	?	-17%	-23%
Cc1cc2cc(CNC(=O)c3ccc(Br)o3)ccc2[nH]1	.	?	-13%	-1%	?	?
S=c1[nH]nc(-c2ccncc2)n1CC1CCCO1 (centres undefined)	.	?	-10%	?	45µM*	-8%
O=C([C@@H]1Cc2ccccc2CN1)N1CCN(Cc2ccccc2)CC1	.	32µM*	42%	-8%	-4%	79µM*
SMILES	TDP1 block	G9a inh	HP1b binding inh	Sfp PPTase inh	JMJD2A Tudor	BAZ2B block
COc1ccc2c(c1)c(C(C)=O)c(C)n2C	.	22%	23%	9%	-5%	-21%
Cc1ccc2nc(N(CCCN(C)C)C(=O)COc3ccc(Cl)cc3)sc2c1	9%	?	30%	89µM*	-29%	.
CCN1C(=NCCOC)N[C@@H](c2ccccc2)[C@H](C(=O)OC)[C@H]1C	-3%	-11%[12.7 µM]	16%	3%	-17%	50µM*
CC(C)C[C@H](NC(=O)[C@H](CC(C)C)NC(=O)[C@H](Cc1ccc(O)cc1)NC(=O)CNC(=O)[C@H](C)NC(=O)[C@H](CO)NC(=O)[C@H](CC(N)=O)NC(=O)[C@H](CC(C)C)NC(=O)[C@@H](NC(=O)[C@H](Cc1c[nH]c2ccccc12)NC(=O)CN)[C@@H](C)O)C(=O)NCC(=O)N1CCC[C@H]1C(=O)N1CCC[C@H]1C(=O)N1CCC[C@H]1C(=O)NCC(=O)N[C@@H](Cc1ccccc1)C(=O)N[C@@H](CO)C(=O)N1CCC[C@H]1C(=O)N[C@@H](Cc1ccccc1)C(=O)N[C@@H](CCCNC(=N)N)C(N)=O	3%	.	.	3%	.	.
CCc1ccc2nc(N(CCCN(C)C)C(=O)c3ccc(S(=O)(=O)N4CCc5ccccc5C4)cc3)sc2c1	3%	.	15%	63µM*	-14%	?
CCC(C)NC(=S)N1CCN(Cc2ccccc2)CC1 (centres undefined)	3%	0%	79µM*	5%	?	0%
CC1CC(C)CN(CCCOc2ccccc2[N+](=O)[O-])C1 (centres undefined)	-6%	14µM*	?	-68%	32µM*	-30%
Cc1ccc(C(=O)Nc2ccc(C(=O)N/N=C/c3cccnc3)cc2)cc1	?	79µM*	?	-5%	?	-34%
N#CCSc1nnc(-c2sc3ccccc3c2Cl)o1	3%	12%[59 µM]	22%	0%	-18%	5%
O=C1c2ccccc2C(O)(c2ccccc2)N1CCc1ccccc1 (centres undefined)	.	26%	41%	7%	-7%	0%
COc1ccc(OCC(=O)N2CCN(c3cccc(Cl)c3)CC2)cc1	8%	-2%[59 µM]	12%	6%	-19%	4%
COc1ccc(CCNc2oc(COc3ccccc3F)nc2C#N)cc1	8%	35µM*	-26%	2%	-30%	?
Cc1cc(C(=O)Nc2ccccc2C(=O)O)ccc1NC(=O)COc1cccc(C)c1C	3%	5%	20%	20%	-19%	-18%
COc1ccc(C(CNC(=O)C(Cc2ccccc2)NC(N)=O)N(C)C)cc1 (centres undefined)	.	40µM*	28%	7%	-10%	-15%
O=C(NCCCNC(=O)c1cnccn1)c1cccc(Cl)c1	6%	3%	1%	18%	-8%	-4%
Cc1cc(=O)c2c(O)cc(O)c(C)c2o1	7%[56.1 µM]	-16%[2.33 µM]	.	-12%	.	.
CCCCc1cc(=O)oc2c(C)c(OCC(=O)N3CCC(C(=O)O)(c4ccccc4)CC3)ccc12	.	3.2µM*	2%	6%	-22%	-26%
CCOC(=O)C(=Cc1ccc2c(c1)OCO2)c1ccccc1	.	.	60%	.	76%	.
